The values that follow come from PubChem BioAssay AID504850 (National Center for Advancing Translational Sciences (NCATS), 2011).

Among all 2,300 compounds or so, about 1,200 (52%) were called active. Roughly 34% stayed inconclusive and do not appear here. Calls come from the whole dose curve; as a rule, active = well fitted inhibition curve with a large enough effect; inconclusive = small, poorly fitted or top-dose-only effect, or effect the other way; inactive = no such curve, though single readings can be large or run the other way. So high a share suggests a set chosen from earlier hits. Some of the results follow.
Potency is the fitted concentration of half-maximal effect.

The assay can be described thus: Confirmation screen for delayed death inhibitors of the malarial parasite plastid, 48 hour incubation. Note: nearly all actives have a fitted effect of over 65% in size. Particulars: P. falciparum-infected erythrocytes, luciferase growth; series mostly up to 28.7 µM. Summed up: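 Erythrocytes infected with luciferase-expressing P. falciparum (2% hematocrit, 0.1% parasitemia) incubated with compounds 48 hours at 37 C, 5% CO2, in RPMI/Albumax. Growth inhibition scored as reduced luminescence after detection reagent.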
On to `C=CCc1cccc(CNc2ccc(Br)cc2)c1O`, for which the Potency was 3.98 µM (active). `CCCCNC(=O)c1ccc(CS(=O)(=O)c2cccc(C(F)(F)F)c2)o1`: the Potency entry was “inactive”. For the compound `O=Nc1c(-c2c(O)[nH]c3cc(Br)ccc23)[nH]c2ccccc12`, the Potency was 7.08 µM (active). For `Cc1c(OCC(=O)NCc2cccnc2)ccc2c3c(c(=O)oc12)CCC3`, the Potency entry was “inactive”. For `CC(=O)Nc1ccc(NC(=O)c2ccc(C3SCC(=O)N3CCc3ccccc3)cc2)cc1` (stereo unspecified), the Potency is 8.91 µM (active). With `O=C(NC1CCCCC1)C(c1ccncc1)N(Cc1ccccc1)C(=O)c1ccc(-c2ccccc2)[nH]1` (stereo unspecified) the figure was 4.47 µM (active); with `CC1C/C(=C/c2ccncc2)C(=O)/C(=C/c2ccncc2)C1` (stereo unspecified), 3.98 µM (active); with `COc1cc(OC)cc(C(=O)Nc2ccc3c(c2)CCCN3C(=O)c2cccs2)c1`, 12.6 µM (active). In the case of `CCN1CCN(c2ncnc3c2c(-c2ccccc2)cn3-c2ccc(F)cc2)CC1`, the Potency was 12.6 µM (active). With `S=c1[nH]nc(-c2ccccn2)n1/N=C/c1ccc(-c2ccccc2Br)o1` the entry was “inactive”; with `CC(C)c1cc(NC(=O)CCl)on1`, 10 µM (active). For the compound `CCOC(=O)c1c(NC(=S)N2CCCCC2)sc2c1CCN(C(=O)OCC)C2`, the Potency was 5.62 µM (active).

In the case of `COc1cc(/C=C/C(=O)Nc2cccnc2)cc(OC)c1OC`, the Potency is 14.1 µM (active).

For `CN(C(=O)CN1C(=O)CCSc2ccc(S(=O)(=O)N3CCCC3)cc21)c1ccccc1`, the Potency was 11.2 µM (active). With `NCCCNc1nc(N)c([N+](=O)[O-])c(NC2CCCCC2)n1` the figure was 3.98 µM (active); with `CC(C)NC(=O)c1onc(CSc2cccc(F)c2)c1C(=O)O`, “inactive”; with `COc1ccc(-c2c(-c3ccc(OC)c(C)c3O)n[nH]c2C)cc1`, 14.1 µM (active). Under `O=C1NC(=S)S/C1=C\C=C\c1ccc([N+](=O)[O-])o1` stands 1.78 µM (active); under `COC(=O)C1=C(C)NC2=C(C(=O)CC(c3cccs3)C2)C1c1ccsc1` (stereo unspecified), 14.1 µM (active). Regarding `Cc1cc(NC(=O)COC(=O)c2ccccc2S(=O)(=O)N(C)c2ccccc2)no1`, the Potency was 8.91 µM (active). With `COc1ccc2c(c1OC)C(=O)N1N=C(c3ccccc3)CC21` (stereo unspecified) the figure was 5.01 µM (active); with `COC(=O)CCC(=O)OC1(C)C(=O)C=C2C=C(C3CC3)N(CCCOC(C)C)C=C2C1=O` (stereo unspecified), 2 µM (active); with `CC(C)C[C@@H](CN=[N+]=[N-])N1CCN(C)CCC1=O`, “inactive”.

Consider `Cc1cc(C)cc(C(=O)NC(CC(N)=O)c2ccc(NCC3CC3)c([N+](=O)[O-])c2)c1` (stereo unspecified), for which the Potency result is “inactive”. Under `CCOc1ccc2c(c1)C(N(CCN1CCOCC1)C(=O)Nc1ccccc1)CC(C)(C)O2` (stereo unspecified) stands 12.6 µM (active). With `CCCc1cc(NCc2ccccn2)n2nc(C)c(-c3ccccc3)c2n1` the figure was 5.62 µM (active); with `CCN(CC)Cc1cc2[nH]c3c4ccc(Cl)cc4ncc3c2cc1OC`, 0.178 µM (active).

`O=C(CCC1CCCCC1)NCCN1C2=NC[C@H](Cc3ccccc3)N2C[C@H]1Cc1ccc(O)cc1`: the Potency is 11.2 µM (active).

Take `CCOc1ccccc1CNC(=O)CN1C(=O)CSc2ccc(S(=O)(=O)N3CCOCC3)cc21`: the Potency is 10 µM (active). Turning to `Cc1c(-c2ccccc2)nc2ccccc2c1C(=O)Nc1ccncc1`, the Potency is 0.501 µM (active).

As for `O=C(c1ccc(OC2CCN(Cc3ccccc3OC(F)F)CC2)cc1)N1CCCC1`, the Potency was 2.24 µM (active). With `CN(Cc1ccc(Cl)c(Cl)c1)C(=O)C1=CC=CN2CCS(=O)(=O)N=C12` the figure was 7.94 µM (active); with `COc1cc(/C=C2\COC/C(=C\c3cc(OC)c(OC)c(OC)c3)C2=O)cc(OC)c1OC`, 2.82 µM (active); with `COC(=O)c1ccccc1SC1CC(=O)N(c2ccccc2)C1=O` (stereo unspecified), “inactive”. As for `Cc1cc2nsnc2c(S(=O)(=O)N2CCN(C)CC2)c1C`, the Potency entry was “inactive”. Take `Cc1ccc(NC(=O)/C(=C\c2ccc([N+](=O)[O-])cc2)NC(=O)c2ccccc2)cc1`: the Potency was 10 µM (active). With `Cc1ccccc1-c1nnc(NC(=O)c2ccc(N3C(=O)CCC3=O)cc2)s1` the figure was 14.1 µM (active); with `O=C(NCCCN1CCCC1)c1ccc2c(c1)N(Cc1ccccc1F)C(=O)c1ccccc1S2=O` (stereo unspecified), 12.6 µM (active); with `COc1cccc2cc(C(=O)NCc3ccc(Cl)cc3)c(=N)oc12`, “inactive”. For `O=C(NNC(=O)c1ccc(Br)s1)c1ccc(F)c(S(=O)(=O)N2CCOCC2)c1`, the Potency result was “inactive”. Under `Cc1cccc(N2CCN(S(=O)(=O)c3ccc4c(c3)NC(=O)CO4)CC2)c1C` stands 15.8 µM (active).

For `CCOC(=O)c1c(NC(=O)CSc2ccccc2C(=O)O)sc(C)c1C`, the Potency result is “inactive”.

In the case of `O=C(NCc1ccccc1)C1=C[C@@H](c2coc3ccccc3c2=O)C[C@@H](OCc2ccc(CO)cc2)O1`, the Potency is 10 µM (active). On to `CCCc1c(CC)c(=N)c2ccccc2n1C`, for which the Potency is 0.282 µM (active).

On to `COc1ccc(NC2=C(NC(C)=O)C(=O)c3ccccc3C2=O)cc1`, for which the Potency is 7.08 µM (active). With `Cc1ccccc1NC1=NCC(c2ccc([N+](=O)[O-])cc2)S1` (stereo unspecified), the Potency is 11.2 µM (active).

For the compound `COc1ccc(CN(CCC(c2ccccc2)c2ccco2)C(=O)c2ccco2)cc1` (stereo unspecified), the Potency was 10 µM (active). With `CS(=O)(=O)c1ccc(-c2nnc(NC(=O)c3ccc(S(=O)(=O)N4CCCC4)cc3)o2)cc1` the figure was 14.1 µM (active). Under `COc1cccc(CNC(=O)c2cc3oc4ccccc4c3n2C)c1OC` stands “inactive”; under `O=C1c2cc(F)ccc2-n2c1nc1ccccc1c2=O`, 0.178 µM (active). With `O=C(NNc1ccnc2cc(Cl)ccc12)C1CCCCC1` the figure was 0.891 µM (active); with `CCN(CC)C(=O)N1c2ccccc2C=Cc2ccccc21`, 15.8 µM (active); with `Cc1ccc(-c2cc(C(=O)N/N=C/C=C/c3ccco3)c3ccccc3n2)cc1C`, 10 µM (active). `COc1ccc(CNS(=O)(=O)c2ccc3c(c2)N(C(C)=O)CC(C)S3)cc1` (stereo unspecified): the Potency is 12.6 µM (active). With `O=C(CCl)Nc1cccc(S(=O)(=O)NC2=NCCC2)c1` the figure was 1.26 µM (active); with `COc1cccc(/C=C2\SC(=O)N(CCC(=O)NC3CCS(=O)(=O)C3)C2=O)c1` (stereo unspecified), “inactive”. As for `CCN(CC)c1ccc(/C=N/Nc2nc3ccccc3[nH]2)cc1`, the Potency is 2.82 µM (active). Under `CCOC(=O)c1c(S(=O)(=O)NCC(=O)Nc2cccc(C)c2C)c(C)n(C)c1C` stands “inactive”; under `C=C1C(=O)O[C@@H]2C[C@@H](C)[C@@H]3C=CC(=O)[C@@]3(C)[C@@H](OC(C)=O)[C@H]12`, 1.58 µM (active). Under `CCN1C(=O)[C@@H]2[C@@H](c3ccc(SC4CCCCC4)c(OC)c3)N3CCC[C@@]3(C(=O)OC)[C@@H]2C1=O` stands 5.01 µM (active). Under `Cc1ccc(OCC(=O)NNc2c3ccccc3nc3ccccc23)cc1` stands 10 µM (active); under `COc1ccccc1CNC(=O)c1ccc(-c2ccccc2Cl)o1`, 12.6 µM (active); under `COc1ccc2[nH]c(=O)c(CN(CCCN(C)C)C(=O)Nc3ccc(F)cc3)cc2c1`, 14.1 µM (active). `O=C(CC(SCCO)c1ccc(F)cc1)c1ccco1` (stereo unspecified): the Potency entry is “inactive”. Consider `CCCCN(CCCC)CC(O)c1cc(Cl)cc2c1-c1ccc(Cl)cc1/C2=C/c1ccc(Cl)cc1` (stereo unspecified), for which the Potency was 0.0562 µM (active). As for `Cc1ccc(C)c(SCc2noc(C(=O)NC(C)C)c2C(=O)O)c1`, the Potency result was “inactive”.

As to `Clc1ccc2nc(-c3ccccn3)c(Nc3ccc4c(c3)OCO4)n2c1`, the Potency was 11.2 µM (active). Take `Cc1cccc(N/N=C(\C(N)=O)C2=NC(C)(C)Cc3ccccc32)c1`: the Potency was 4.47 µM (active). With `CC1=Nc2cc(C(=O)N3CCCC3)ccc2Sc2ccc(C)cc21` the figure was 5.62 µM (active); with `COc1cccc(/C=C2\SC(=S)N(CCC(=O)N3CCCCC3CCO)C2=O)c1` (stereo unspecified), 10 µM (active); with `Cc1c(Cl)cccc1NC(CC(=O)c1ccccc1)C(=O)O` (stereo unspecified), “inactive”. As to `Clc1ccc(-c2c[n+](Cc3ccc(Cl)cc3Cl)c3n2CCCCC3)cc1`, the Potency was 1.26 µM (active). Under `COc1cccc2sc(Nc3nnc(-c4ccc(F)cc4)o3)nc12` stands 7.08 µM (active); under `Cc1ncc(CO)c(/C=N/NC(=S)Nc2ccc(F)cc2)c1O`, 12.6 µM (active). Under `C#CCn1c(S(=O)(=O)Cc2ccc(F)cc2)nc(-c2ccccc2)c1-c1ccccc1` stands 14.1 µM (active). `C=CCNC(=O)c1oc2ccc(S(=O)(=O)N3CCCCC3)cc2c1C`: the Potency is 14.1 µM (active). For `CC(NC(=O)c1ccc([N+](=O)[O-])o1)C12CC3CC(CC(C3)C1)C2` (stereo unspecified), the Potency is 12.6 µM (active). Take `CCOC(=O)C(=Cc1ccc(Br)cc1)C(=O)OCC`: the Potency was 10 µM (active).

As for `N#CC(C#N)=C1C=CC=CN1/C(=C\c1ccco1)C(=O)c1ccc(Cl)cc1`, the Potency was 14.1 µM (active).

`CCNc1nc(NCC)n2c(SCC(=O)Nc3ccccc3F)nnc2n1`: the Potency was 12.6 µM (active). Under `C=CCNC(=O)c1onc(CSc2ccc(F)c(F)c2)c1C(=O)O` stands “inactive”. Under `COc1ccc(C(=O)N2CCN(S(=O)(=O)c3ccc(C)cc3C)CC2)cc1OC` stands 12.6 µM (active). In the case of `O=[N+]([O-])c1cccc(/C=C/c2nc[nH]c2[N+](=O)[O-])c1`, the Potency is 7.94 µM (active). Under `COc1ccc(N2CCN(C3CCCN(Cc4ccc(F)cc4)C3)CC2)cc1` (stereo unspecified) stands 11.2 µM (active); under `Cc1nn2c(Nc3ccccc3)c3c(nc2c1-c1ccccc1)CCC3`, 15.8 µM (active). Turning to `CSc1nnc2c3ccccc3n(CCc3ccccc3)c2n1`, the Potency was 15.8 µM (active).
